Assay results taken from PubChem BioAssay (NCATS).
Values joined by “and” are separate entries in the source; they are usually repeats but may differ in a detail not shown here. Identical values can stand only once. Records with an inconclusive call do not appear. Active and inactive are the calls of the source. Unless noted, calls follow the shape of the dose curve; as a rule, active = well fitted curve in either direction with a large enough effect (not every such curve was filed as active); inconclusive = small, poorly fitted or top-dose-only effect, or another doubt; inactive = flat fitted curve, though single readings scatter.

What was measured:
[1] = Stat Signaling Pathway (AID 446); conditions: ME-180 (cervical carcinoma) SIE beta-lactamase reporter, IL-6 stimulated, 5 h;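 also: ME-180 cervical cancer cells given 40 pM IL-6 alongside compound; SIE-controlled beta-lactamase reporter measured as 460/530 nm FRET emission ratio; % is scaled to controls: 0 for no effect and ±100 for the full control effect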
Procedure, shortened: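 IL-6/STAT signaling read in ME-180 cells via an SIE beta-lactamase reporter. Stimulus was 40 pM IL-6 (its AC50) for 5 hrs, so both activation and inhibition register.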

[2] = molecular target: Glucocorticoid receptor (Homo sapiens) (UniProt P04150); experiment: GR-GFP Redistribution (AID 450;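 active = compounds whose dose series gives a full or clear partial fitted curve of increased nuclear translocation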; also: potency is read from the fitted curve at half-maximal effect); conditions: U2OS GR-GFP nuclear translocation, laser cytometry, 2 h
Glucocorticoid receptor (Homo sapiens), sequence (P04150 whole entry, looked up, the tested form may be a part): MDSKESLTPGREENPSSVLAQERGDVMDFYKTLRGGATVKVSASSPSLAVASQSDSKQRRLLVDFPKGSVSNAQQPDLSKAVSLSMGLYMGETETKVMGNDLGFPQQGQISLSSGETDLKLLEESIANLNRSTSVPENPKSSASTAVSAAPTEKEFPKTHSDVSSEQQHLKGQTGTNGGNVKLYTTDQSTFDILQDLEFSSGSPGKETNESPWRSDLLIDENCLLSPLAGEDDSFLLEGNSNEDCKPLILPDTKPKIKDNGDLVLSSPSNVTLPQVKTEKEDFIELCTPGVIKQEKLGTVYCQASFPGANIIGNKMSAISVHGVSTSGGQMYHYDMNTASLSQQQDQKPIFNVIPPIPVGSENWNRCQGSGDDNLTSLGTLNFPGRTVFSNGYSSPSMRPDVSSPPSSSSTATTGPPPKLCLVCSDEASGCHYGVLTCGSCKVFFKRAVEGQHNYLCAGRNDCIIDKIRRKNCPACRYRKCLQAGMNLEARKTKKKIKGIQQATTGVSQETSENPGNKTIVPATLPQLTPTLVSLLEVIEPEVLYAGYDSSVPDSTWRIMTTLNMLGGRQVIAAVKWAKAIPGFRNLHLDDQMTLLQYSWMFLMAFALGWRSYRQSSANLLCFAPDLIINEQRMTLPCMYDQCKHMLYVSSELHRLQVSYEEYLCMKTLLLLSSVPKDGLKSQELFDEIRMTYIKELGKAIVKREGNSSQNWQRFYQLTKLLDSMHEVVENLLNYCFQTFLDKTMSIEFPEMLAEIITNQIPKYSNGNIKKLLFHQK

[3] = molecular target: Glucocorticoid receptor (Homo sapiens) (UniProt P04150); experiment: GR-EFC Redistribution (AID 451; calls by dose curve; also: potency is read from the fitted curve at half-maximal effect); conditions: CHO-K1 GR-EFC translocation, beta-gal luminescence, 2 h
Procedure, shortened: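 CHO-K1 cells stably expressing nuclear-localized β-gal enzyme acceptor and GR fused C-terminally to the enzyme donor fragment; ligand-driven nuclear translocation restores β-gal by complementation. Compounds titrated up to 46 uM final, 2 h at 37 °C; luminescence read.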

[4] = molecular target: Mitogen-activated protein kinase 10 (Mus musculus) (UniProt Q61831); experiment: JNK3 AlphaScreen Assay (AID 530); conditions: JNK3 lysate, c-Jun phosphorylation; series mostly up to 57.1 µM;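 also: kinase came from lysate of stimulated human HepG2 cells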; also: potency is read from the fitted curve at half-maximal effect;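 as to activity change, negative = inhibition: signal reports phosphorylation of biotinylated GST-cJun 1-79 at Ser73 with 10 µM ATP; % is scaled to controls: 0 for no effect and ±100 for the full control effect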
Procedure, shortened: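 JNK3 came from HepG2 lysates pre-activated with IL-1beta and TNF-alpha and phosphorylated biotinylated GST-cJun (1-79) at 10 uM ATP, pH 7.6, room temperature. Compounds were titrated. AlphaScreen signal used anti-phospho-cJun (Ser73) antibody.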

OC[C@H]1O[C@@H](n2cnc3c(Nc4ccccc4)ncnc32)[C@H](O)[C@@H]1O
inactive: activity, negative = inhibition ([1]; at 17.2 µM (top of the series)) 17.7% | Potency [2] > 20.6 µM

COc1ccccc1N1CCN(CCCCNS(=O)(=O)c2cccc3c(N(C)C)cccc23)CC1
inactive: activity, negative = inhibition ([1]; at 38 µM (top of the series)) -7.18% | Potency [2] > 46 µM | Potency [3] > 46 µM

Nc1nc(Cl)nc2c1ncn2[C@@H]1O[C@H](CO)[C@@H](O)[C@H]1O
inactive: activity, negative = inhibition ([1]; at 17.2 µM (top of the series)) 24.3% | Potency [2] > 20.6 µM

O=C1C(SCCO)=C(SCCO)C(=O)c2ccccc21
active: activity, negative = inhibition ([1]; at 38 µM (top of the series)) 134%
inactive: Potency [2] > 46 µM | Potency [3] > 46 µM | Potency [4]

CN1[C@@H]2CC[C@H]1CC(OC(c1ccccc1)c1ccccc1)C2 (some centres undefined)
inactive: activity, negative = inhibition ([1]; at 7.69 µM (top of the series)) 0.0599% | activity, negative = inhibition ([1]; at 38 µM (top of the series)) -14.8% | Potency [2] > 46 µM | Potency [3] > 46 µM and > 9.22 µM | Potency [4]

OC[C@H]1O[C@@H](n2cnc3c(NC4CCCC4)ncnc32)[C@H](O)[C@@H]1O
inactive: activity, negative = inhibition ([1]; at 17.2 µM (top of the series)) 15.8% | Potency [2] > 20.6 µM

CC1(C)CCC=[N+]1[O-]
inactive: activity, negative = inhibition ([1]; at 38 µM (top of the series)) 4.29% | Potency [2] > 46 µM | Potency [3] > 46 µM | Potency [4]

O=C(O)c1cc(=O)c2c(Cl)cc(Cl)cc2[nH]1
inactive: activity, negative = inhibition ([1]; at 38 µM (top of the series)) 15.7% | Potency [2] > 46 µM | Potency [3] > 46 µM

COc1ccc(/C=C/C(=O)Nc2ccccc2C(=O)O)cc1OC
inactive: activity, negative = inhibition ([1]; at 17.2 µM (top of the series)) -24.7% | Potency [2] > 20.6 µM

O=C(O)CC[C@@H](C(=O)O)N1C(=O)c2ccccc2C1=O
inactive: activity, negative = inhibition ([1]; at 7.69 µM (top of the series)) 3.89% | activity, negative = inhibition ([1]; at 38 µM (top of the series)) 0.0495% | Potency [2] > 46 µM | Potency [3] > 46 µM and > 9.22 µM | Potency [4]

Cc1nc2sccn2c(=O)c1CCN1CCC(=C(c2ccccc2)c2ccc(F)cc2)CC1
inactive: activity, negative = inhibition ([1]; at 17.2 µM (top of the series)) -13.7% | activity, negative = inhibition ([1]; at 38 µM (top of the series)) 13.4% | Potency [2] > 46 µM and > 20.6 µM | Potency [3] > 46 µM | Potency [4]

NCCSSCCN
inactive: activity, negative = inhibition ([1]; at 7.69 µM (top of the series)) -10% | activity, negative = inhibition ([1]; at 38 µM (top of the series)) -21.5% | Potency [2] > 46 µM | Potency [3] > 46 µM and > 9.22 µM | Potency [4]

N#C/C(=C\c1ccc(O)c(O)c1)C(=O)NCCCc1ccccc1
active: Potency [4] 10 µM
inactive: activity, negative = inhibition ([1]; at 17.2 µM (top of the series)) -22.9% | activity, negative = inhibition ([1]; at 38 µM (top of the series)) -10.2% | Potency [2] > 46 µM and > 20.6 µM | Potency [3] > 46 µM

Clc1ccccc1-c1nc(-c2ccncc2)no1
inactive: activity, negative = inhibition ([1]; at 7.69 µM (top of the series)) -6.11% | Potency [2] > 46 µM | Potency [3] > 9.22 µM | activity change, negative = inhibition [4] 3.99% [at 11.4 µM]

CCCn1c(=O)c2[nH]c(-c3ccc(OCC(=O)NCCN)cc3)nc2n(CCC)c1=O
inactive: activity, negative = inhibition ([1]; at 38 µM (top of the series)) -14% | Potency [2] > 46 µM | Potency [3] > 46 µM | Potency [4]

c1ccc(-c2ccccn2)nc1
inactive: activity, negative = inhibition ([1]; at 38 µM (top of the series)) 6.11% | Potency [2] > 46 µM | Potency [3] > 46 µM | Potency [4]

CCCN(CC1CC1)c1nc(C)nc(Nc2c(Cl)cc(Cl)cc2Cl)c1Cl
inactive: activity, negative = inhibition ([1]; at 38 µM (top of the series)) -12.8% | Potency [2] > 46 µM | Potency [3] > 46 µM

CN1[C@@H](CC(=O)c2ccccc2)CCC[C@H]1C[C@H](O)c1ccccc1
inactive: activity, negative = inhibition ([1]; at 17.2 µM (top of the series)) 5.71%

O=c1[nH]c2ccccc2n1CCCN1CCN(C(c2ccccc2)c2ccccc2)CC1
inactive: activity, negative = inhibition ([1]; at 17.2 µM (top of the series)) -2.06% | Potency [2] > 46 µM and > 20.6 µM | Potency [3] > 46 µM

CC(C)Cc1ccc([C@H](C)C(=O)O)cc1
inactive: activity, negative = inhibition ([1]; at 17.2 µM (top of the series)) -0.514% | activity, negative = inhibition ([1]; at 38 µM (top of the series)) -0.822% and 26.9% | Potency [2] > 46 µM and > 20.6 µM | Potency [3] > 46 µM and > 20.6 µM | Potency [4]

O=C(Nc1cccc(C(=O)Nc2ccc(S(=O)(=O)O)c3cc(S(=O)(=O)O)cc(S(=O)(=O)O)c23)c1)Nc1cccc(C(=O)Nc2ccc(S(=O)(=O)O)c3cc(S(=O)(=O)O)cc(S(=O)(=O)O)c23)c1
inactive: activity, negative = inhibition ([1]; at 38 µM (top of the series)) -0.505% | Potency [2] > 46 µM | Potency [3] > 46 µM

CNCC[C@H](Oc1ccc(C(F)(F)F)cc1)c1ccccc1
inactive: activity, negative = inhibition ([1]; at 17.2 µM (top of the series)) -1.77% | activity, negative = inhibition ([1]; at 38 µM (top of the series)) -30.6% and 21.5% | Potency [4]

NCCCCCCCCCCN
inactive: activity, negative = inhibition ([1]; at 38 µM (top of the series)) -2.37% | Potency [2] > 46 µM | Potency [3] > 46 µM

CN(C)c1nc(N)c(C(=O)N=C(N)N)nc1Cl
inactive: activity, negative = inhibition ([1]; at 38 µM (top of the series)) 19% | Potency [2] > 46 µM | Potency [3] > 46 µM

O=C1NC(O)=NC1(c1ccccc1)c1ccccc1
inactive: activity, negative = inhibition ([1]; at 38 µM (top of the series)) -6.76% | Potency [2] > 46 µM | Potency [3] > 46 µM

NCCCCC(=O)O
inactive: activity, negative = inhibition ([1]; at 38 µM (top of the series)) 0.307% | Potency [2] > 46 µM | Potency [3] > 46 µM | Potency [4]

Ic1ccc(N2CCN(Cc3c[nH]c4ncccc34)CC2)cc1
inactive: activity, negative = inhibition ([1]; at 38 µM (top of the series)) -23% | Potency [2] > 46 µM | Potency [3] > 46 µM

CCOc1ccc2nc(S(N)(=O)=O)sc2c1
inactive: activity, negative = inhibition ([1]; at 17.2 µM (top of the series)) 12.3% | Potency [2] > 20.6 µM

N#C/C(=C\c1c[nH]c2ccccc12)C(=O)c1ccc(O)c(O)c1
inactive: activity, negative = inhibition ([1]; at 38 µM (top of the series)) -11% | Potency [2] > 46 µM | Potency [3] > 46 µM

NC(N)=NC(=O)c1nc(Cl)c(N2CCCCCC2)nc1N
inactive: activity, negative = inhibition ([1]; at 38 µM (top of the series)) 1% | Potency [2] > 46 µM | Potency [3] > 46 µM | Potency [4]

Cn1c(=O)c2[nH]c(-c3ccccc3)nc2n(C)c1=O
inactive: activity, negative = inhibition ([1]; at 38 µM (top of the series)) -0.0891% | Potency [2] > 46 µM | Potency [3] > 46 µM | Potency [4]

O=c1[nH]c2cc(Cl)c(Cl)cc2[nH]c1=O
inactive: activity, negative = inhibition ([1]; at 38 µM (top of the series)) -0.584% | Potency [2] > 46 µM | Potency [3] > 46 µM
